Experimental findings from PubChem BioAssay (NCI) are described below.

About 83,000 compounds went through this panel and 20% of them were active in at least one assay; those are over-represented in the sample as a whole.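 Step 1: grow cells in 96-well plates. Step 2: add test compound at a single concentration. Step 3: incubate 48 h. Step 4: record percent growth.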 Unmarked numbers belong to inactive results. Active and inactive are the calls of the source. How the source made its calls: active means growth percent below 10; inactive means the rest.

In this assay the test system is HL-60(TB) leukemia. Kind of assay: NCI-60 one-dose screen, 48 h (100 = growth as untreated, 0 = no growth, -100 = all killed). To be noted: 10 µM unless noted.
`CCOC(=O)c1sc(NC(=O)COc2cccc(/C=C3\Cc4ccc(Cl)cc4C3=O)c2)nc1C`: the growth is 120%.

Regarding `FC(F)(F)c1ccc2c(c1)Sc1ccccc1N2`, the growth is 72.6%.

Regarding `CN(C)C(=O)c1cc2cnc(Nc3ccc(-c4csc5c(=O)cc(N6CCOCC6)oc45)cc3)nc2n1C1CCCC1`, the growth was -46.7% (active).

As to `O=C(/C=C/C12c3ccccc3C(c3ccccc31)C1C(=O)NC(=O)C12)c1ccc(F)cc1` (stereo not given), the growth is -19.5% (active).

Consider `CCSc1oc(-c2ccccc2)nc1[P+](c1ccccc1)(c1ccccc1)c1ccccc1`, for which the growth was -35.1% (active).

`COc1cc2c(cc1I)-c1c(cc(OC)c(OC)c1OC)CC[C@@H]2NC(C)=O`: the growth was 6.93% (active).

As to `COc1ccc(C(C)c2cc(OC)c(OC)c(OC)c2)cc1` (stereo not given), the growth was -15.6% (active).

For `CNc1cc(C(=O)O)nc(NC)n1`, the growth is 105%.

As for `O=C1OCC2=C1C(c1cccc(Br)c1)c1cc3c(cc1N2CCO)OCCO3` (stereo not given), the growth was -23.7% (active).

With `O=S(=O)(O)c1ccc(N=Nc2ccc(N=Nc3cccc4ccccc34)c(S(=O)(=O)O)c2)cc1`, the growth was 105%.

Turning to `COC(=O)[C@]12CC[C@@H](C)[C@H](C)[C@@H]1C1=CC[C@@H]3[C@@]4(C)C[C@@H](OC(=O)/C=C/c5ccccc5)[C@H](O)[C@@](C)(CO)[C@@H]4[C@H](O)C[C@@]3(C)[C@]1(C)CC2`, the growth was -20.6% (active).

As to `CC(=O)c1c(C)[nH]c(-c2nc3ccc(N4CCN(C)CC4)cc3[nH]2)c1-c1ccc2c(c1)OCCO2`, the growth is -0.621% (active).

For `CCCC(=O)NNc1[nH]c(-c2cc(OC)c(OC)c(OC)c2)cc1C(=O)OCC`, the growth was -11.1% (active).

On to `C#CC[C@@H]1C[C@]2(C)[C@H]3CC[C@@H]4[C@H]5C(C(=C)C)CC[C@]5(C(=O)NCCN(CCN)CCN)CC[C@@]4(C)[C@]3(C)CC[C@H]2C(C)(C)[C@H]1OC(C)=O` (stereo not given in full), for which the growth is 41.5%.

In the case of `COc1ccc(-c2cn(Cc3ccc4c(Br)cc(Br)c(O)c4n3)nn2)cc1`, the growth is 48.6%.

For `Cc1c2c(cn1Cc1ccccc1)CCc1cn(C)nc1-2`, the growth was 63.4%.

On to `O=C1C=CC(=O)c2c1nc1n2CCCC1`, for which the growth was 94.7%.

Take `O=C(Nc1cccc(-n2cc(-c3ccncc3)c(-c3ccc(O)c(Cl)c3)n2)c1)c1cc(C(F)(F)F)cc(C(F)(F)F)c1`: the growth is 58.9%.

Take `CN(C)C1CCN(C(=O)c2ccc(NC(=O)Nc3ccc(-c4nc(N5CCOCC5)c5cccn5n4)cc3)cc2)CC1`: the growth is 4.58% (active).

Consider `COc1cccc(N2CCN(c3cccc(C)n3)CC2)c1`, for which the growth was 100%.

Turning to `c1ccc(Sc2ccccc2)cc1`, the growth is 85.8%.

Consider `CO[C@H](C(=O)[C@@H](O)[C@@H](C)O)[C@@H]1Cc2cc3cc(O[C@H]4C[C@@H](O[C@H]5C[C@@H](O)[C@H](O)C(C)O5)[C@H](O)C(C)(O)O4)cc(O)c3c(O)c2C(=O)[C@H]1O[C@H]1C[C@@H](O[C@H]2C[C@@H](O[C@H]3C[C@@H](OC)[C@H](O)C(C)O3)[C@@H](O)C(C)O2)[C@H](O)C(C)O1` (stereo not given in full), for which the growth was 71%.

As for `O=S(=O)(c1ccc(OCCO)cc1)c1ccc(OCCO)cc1`, the growth was -0.844% (active).

For the molecule `Cc1cc(NC(=O)C2c3ccccc3C(=O)N(CC(C)C)C2c2cccs2)no1` (stereo not given), the growth was 0.0249% (active).

Regarding `CCCCCCCCCCCCCCCCOc1ccccc1NC(=O)CC(C)=O`, the growth is 98%.

Consider `CCN1C(=O)C(C)C=C(C)C=C1C` (stereo not given), for which the growth is 94.4%.

As for `CN(C)c1ccc2nc3ccc(=[N+](C)C)c([N+](=O)[O-])c-3sc2c1`, the growth was 2.66% (active).

For `CCOC(=O)c1cc2cccc(OC)c2oc1=O`, the growth is 117%.

As to `O=C1CCC/C=C\C[C@H]2C=CC(=O)/C2=C/C[C@H](CCc2cccc(C(F)(F)F)c2)O1`, the growth is -25.5% (active).

Regarding `CCOc1ccc(/C=C/C=N/NC(N)=S)cc1`, the growth is 42%.

As for `O=C1OC2C(I)C3CC2C1C3c1ccccc1` (stereo not given), the growth was 85.7%.

Take `O=C(N/N=C/c1cccc([N+](=O)[O-])c1)c1ccc(Br)o1`: the growth is 103%.

For the molecule `CCOC(=O)c1cnc2ccc(Br)cc2c1Nc1cccc(S(N)(=O)=O)c1`, the growth was 99.5%.

For the molecule `Nc1ccc(S(=O)(=O)Nc2ccsc2-c2nc(-c3ccccc3)no2)cc1`, the growth is 35.1%.

`O=C(O/C(=C/c1ccccc1)C(F)(F)F)c1ccccc1`: the growth was 32.3%.

With `COc1cc(/C=C2\C(=O)Nc3cc(C)c(O)cc32)cc(OC)c1OC`, the growth is 46.7%.

Consider `COc1ccc(-c2cc(-c3ccc(Cl)cc3)nc(NCCCCNc3ccnc4cc(Cl)ccc34)n2)cc1`, for which the growth was 16.7%.

For the molecule `Nc1ccc(-c2ccc(N)c(S(=O)(=O)O)c2)cc1S(=O)(=O)O`, the growth was 91.4%.

For `COc1cc(CNC(=O)CCCC/C=C/C(C)C)ccc1OCc1cn(-c2ccc([N+](=O)[O-])cc2)nn1`, the growth is 81%.

In the case of `CCCCCCn1c(=N)n(CC(O)COc2cccc(C)c2)c2ccccc21` (stereo not given), the growth is -48% (active).
